Assay outcomes: PubChem, National Center for Advancing Translational Sciences (NCATS)
Cycloheximide cs: counter-screen for Shiga toxin inhibitors: cycloheximide protein synthesis inhibition; cell reporter, cycloheximide protein synthesis inhibition counterscreen; max response, %; actives 12% (n = 300,000); in the data active = max response mostly above about 13%, no sharp cut-off; inactive = mostly below about 14%; note: read at 38.3 µM for the half of the compounds with a filed dose
FMDV antiviral: blocks foot and mouth disease virus; actives 1.2% (n = 410,000); AID 1159524; FMDV antiviral cell-based qHTS; Potency, µM (titrated, usually from 57.9 µM), usual class: inhibitors; calls by dose curve; tested in HEK293T cells; note: read-out not given here; nearly all actives have a fitted effect of over 45% in size
Shiga toxin inh: blocks Shiga toxin action in Vero cells; Vero cells, Shiga toxin protein synthesis inhibition reporter; inhibition, % at 38.7 µM; actives 9.2% (n = 290,000); AID 2315; in the data active = inhibition mostly above about 28%, no sharp cut-off; inactive = mostly below about 43%
HCV inhibitor: blocks hepatitis C virus. Huh7.5.1 HCVcc-Cre infection, luciferase reporter, 44 h. Potency, µM (doses to about 41.8 µM), hits mostly inhibitors. actives 3.4% (n = 340,000). AID 651820; active = well fitted inhibition curve with a large enough effect; inconclusive = small, poorly fitted or top-dose-only effect, or another doubt; inactive = no such curve, though single readings can be large or run the other way
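Luciferase read-out (15 sec integration) after a 15 min room-temperature substrate step quantifies HCVcc-Cre infection. Cells, 1,000 per well, had compound added 4 h post-plating, then virus at ~0.5 moi, and were cultured 44 h.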
LASV entry inh: Lassa virus entry inhibition; Lassa virus pseudotype entry inhibition, cell reporter; Potency, µM (titrated, usually from 37.9 µM), usual class: inhibitors; actives 1.2% (n = 300,000); calls by dose curve; tested in HEK293 cells; note: nearly all actives have a fitted effect of over 50% in size
MARV entry inh: Marburg virus entry inhibition | Marburg virus pseudotyped entry inhibition, cell reporter | Potency, µM (titrated, usually from 37.8 µM), hits mostly inhibitors | actives 1.8% (n = 300,000); calls by dose curve; tested in HEK293 cells
Numbers stand for hits; 0 = inactive; ? = inconclusive; - = no result given; + = active, no number. A selection: hits, their analogues and other compounds. The true share with any hit is near 13%.

SMILES	Cycloheximide cs	FMDV antiviral	Shiga toxin inh	HCV inhibitor	LASV entry inh	MARV entry inh
CC(=O)Nc1cccc(O)c1	-	0	-	0	-	-
Cc1cc(/C=C(/C#N)c2nc3ccccc3[nH]2)c(C)n1-c1cccc([N+](=O)[O-])c1	32.4	0	37.3	?	10µM	?
Cc1cccc(NC(=O)c2ccc(S(=O)(=O)N(C)C)cc2)n1	36.7	0	78.0	0	?	0
CCCCC(=O)Nc1cccc(-c2cn3ccccc3n2)c1	29	-	0	0	0	0
O=C(CC(=O)c1ccccc1)CC(O)(C=Cc1ccccc1)c1ccccc1 (stereo unspecified)	-	0	-	0	0	?
Cc1cc(Cl)ccc1C(=O)C1CCCN(C(=O)c2cccnc2C)C1 (stereo unspecified)	0	0	0	0	-	-
CCc1ccccc1Nc1nc(N)nc(COC(=O)c2cccn2C)n1	30.5	0	0	?	?	8.2µM
COc1ccccc1-c1oc2ccccc2c1-c1ccccc1OC	-	0	-	0	-	-
O=C(NC(=S)Nc1ccc(Cc2ccncc2)cc1)c1ccccc1	37	0	0	0	?	?
CNc1c(NC(=O)COc2ccc(Cl)cc2)c(=O)oc2ccccc12	0	0	0	0	-	-
Cc1[nH]c2ccccc2c1/C=N/NC(=O)c1cccs1	51	0	0	?	0	0
CCOc1ccc(N2CC(C(=O)Nc3ccc4c(c3)OCCO4)CC2=O)cc1 (stereo unspecified)	50	?	62	0	0	0
CC(C)CC(NC(N)=O)C(=O)NCc1ccccc1Cl (stereo unspecified)	35.5	0	0	0	0	0
CCOc1ccc(OCCN2CCCCC2)cc1	0	0	0	0	0	0
Cc1cc(C(=O)N/N=C2\CCCc3ccccc32)c(C)o1	26	0	0	0	0	0
CCOc1ccc2nc(NC(=O)CSc3nc4cccnc4n3C)sc2c1	0	0	0	?	?	?
CC(C)CC(COCc1ccc(F)cc1)N1CCN(C(=O)c2cccc(C(F)(F)F)c2)CCC1=O (stereo unspecified)	0	0	0	0	21µM	?
CCc1ccc(CNC(=O)c2ccc3nc(C(C)C)oc3c2)cc1	-	0	-	-	0	-
CCC1(C2CCN(C(=O)c3ccccc3C)CC2)NC(=O)N(CCc2scnc2C)C1=O (stereo unspecified)	-	0	-	-	-	-
CC1(C)CCC(=O)N2CC[C@H]3C[C@H](OC(=O)Nc4ccc5c(c4)OCO5)C[C@@H]1[C@H]32	20	0	23	0	-	-
O=C(NCCCc1ccccc1)c1ccc([N+](=O)[O-])cc1Cl	29	0	29	0	0	?
Cc1c(C(=O)Nc2ccc(S(=O)(=O)N(C)C3CCN(C)CC3)cc2)oc2c(Cl)cccc12	-	0	-	2µM	?	?
Cc1ccccc1NC(=O)Cc1nc(COC(=O)Cc2ccccc2F)cs1	-	0	-	0	-	-
CCOC(=O)Cc1csc(NC(=O)c2ccc(Br)o2)n1	38	0	36	0	0	0
CSc1ccccc1OCc1cc(C(=O)N2CCC(c3ccncc3)CC2)no1	19	-	0	-	-	-
SMILES	Cycloheximide cs	FMDV antiviral	Shiga toxin inh	HCV inhibitor	LASV entry inh	MARV entry inh
Cc1ccc(-n2nnnc2SCC(=O)N(CC(C)C)c2c(N)n(CC(C)C)c(=O)[nH]c2=O)cc1	0	0	0	0	?	0
COc1ccc(S(=O)(=O)N(CC(=O)Nc2cccnc2)c2ccc(Cl)cc2)cc1	-	0	-	-	?	0
CN(C)S(=O)(=O)c1ccc(C(=O)NCc2nc3ccccc3s2)cc1	0	0	0	0	-	0
O=C(O)c1cc(NC(=O)c2cccc(F)c2)cc(NC(=O)c2cccc(F)c2)c1	0	0	0	0	0	0
COc1cccc(OC)c1C(=O)O/N=C(\N)c1ccncc1	22.8	0	0	0	0	?
CC(=O)N1c2ccc(S(=O)(=O)N3CCC(C(=O)Nc4cccc(C)c4C)CC3)cc2CC1C (stereo unspecified)	0	0	0	?	0	0
Fc1ccc(NC(=S)Nc2ccccc2Cl)cc1	0	0	0	0	?	0
CCOc1ccc(N(CC(=O)Nc2ccc(C)cc2C)S(C)(=O)=O)cc1	0	0	0	0	-	-
O=C(NCc1ccon1)C1CCC(=O)N(Cc2cccc(C(F)(F)F)c2)C1 (stereo unspecified)	20.2	0	0	0	-	-
CCOc1cccc(C2c3[nH]c4ccccc4c3CCN2C(=O)c2ccccc2F)c1 (stereo unspecified)	-	0	-	-	?	-
CCN(c1ccccc1)S(=O)(=O)c1cccc(C(=O)N(C)CCOc2ccccc2)c1	-	0	-	?	?	0
O=[N+]([O-])c1ccc(Sc2cccc3cccnc23)c([N+](=O)[O-])c1	19	?	0	0	-	-
COc1ccc2oc(=O)c(C(=O)Nc3ccccc3O)cc2c1	36.3	0	0	0	-	-
OCC(O)COc1cccc2ccccc12 (stereo unspecified)	-	0	-	-	-	-
CC12CCC(C(=Nc3ccc(N=C4C(=O)C5(C)CCC4C5(C)C)cc3)C1=O)C2(C)C	0	0	0	0	-	-
O=[N+]([O-])c1cccc(/C=C/c2ccccn2)c1	28.7	0	53.9	12.6µM	-	-
COc1ccc(CNC(=O)CN(C)S(=O)(=O)c2ccc(Br)s2)cc1	22.8	0	0	0	0	0
Cc1ccc(CNC(=O)C2CCN(S(=O)(=O)Cc3ccccc3)CC2)cc1	-	0	-	-	0	0
CN(C)CCNC(=O)c1ccc2c(=O)n(Cc3ccc(Cl)cc3)c(=S)[nH]c2c1	0	0	0	?	?	?
O=C(Nc1ccccc1NC(=O)NC1CCCCC1)NC1CCCCC1	27	0	0	13µM	13µM	4.6µM
Cc1ccc2oc(C(=O)N(Cc3ccncc3)CC3CCCO3)c(C)c2c1 (stereo unspecified)	35	0	54	?	0	0
O=C(Nc1nnc(-c2ccco2)s1)C1CCCCC1	42.0	0	71.0	0	?	0
CC(NC(=O)CCl)c1ccccc1Br (stereo unspecified)	0	?	0	0	0	?
Cn1c(CCN2CCN(c3ccccn3)CC2)nc2cc(NC(=O)COc3ccccc3)ccc21	0	?	0	3.98µM	-	-
Cc1cc(C)cc(-n2ncc3c2CCCC3NC(=O)CN2CCCC2=O)c1 (stereo unspecified)	0	0	0	0	-	-
SMILES	Cycloheximide cs	FMDV antiviral	Shiga toxin inh	HCV inhibitor	LASV entry inh	MARV entry inh
CCOC(=O)N1CCC(NC(=O)c2cc(COc3ccc(F)cc3Cl)on2)CC1	0	0	0	-	0	0
CCN(CC)C(=S)SC1=CCS(=O)(=O)C1	0	0	0	0	0	0
CSc1cccc(NC(=S)NC(=O)CCc2ccccc2)c1	23.0	0	0	?	-	-
NC(=O)c1ccc(-c2ccccc2F)cc1	16.5	0	41.2	0	-	-
c1ccc(-c2ccc(OCCCNC3CCCC3)cc2)cc1	0	0	0	11.2µM	0	?
O=C(Cc1cccs1)NNC(=O)C12CC3CC(CC(C3)C1)C2	0	0	0	0	0	0
